± gives the standard deviation of the averaged measurements.
System: DLD1
Assay: cell viability (CellTiter-Glo) relative to plate median (fraction of plate median); higher = more viable cells
Conditions: 5 µM; treatment time 24 h; reporter: 7TFP
Procedure, shortened: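 Colorectal cancer lines with stably integrated lentiviral TCF/Wnt firefly luciferase reporters received library compounds at a final 5 µM, 24 h after seeding into 384-well plates, for a 24 h exposure. Reported figures are plate-median-normalised firefly luciferase or CellTiterGlo luminescence per well. They average two independent replicates.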

SMILES	cell viability
CN(C)CCc1c[nH]c2ccc(Cn3cncn3)cc12	0.968 ± 0.011
O=c1c(O)c(-c2ccc(O)c(O)c2)oc2c(O[C@@H]3O[C@H](CO)[C@@H](O)[C@H](O)[C@H]3O)c(O)cc(O)c12	0.99 ± 0.057
CCCNC(C)C(=O)Nc1ccccc1C (centres undefined)	1 ± 0.013
CC(=O)O[C@@H]1C[C@H]2C(C)(C)[C@@H](O)CC[C@]2(C)[C@H]2CC[C@@]3(C)[C@H](c4ccoc4)OC(=O)[C@H]4O[C@]43[C@@]21C [beta-DIHYDROGEDUNOL]	0.978 ± 0.028
COc1ccc2c(c1)c(CC(=O)O)c(C)n2C(=O)c1ccc(Cl)cc1	1.01 ± 0.016
COc1ccc(-c2coc3c(OC)c(OC)cc(O)c3c2=O)cc1	1.01 ± 0.017
C=C1C[C@]23C[C@@]1(O)CC[C@H]2[C@@]12C=C[C@H](O)[C@@](C)(C(=O)O1)[C@H]2[C@@H]3C(=O)O	1.03 ± 0.014
C[C@H]1[C@H](C)CC[C@]2(CO)CC[C@]3(C)C(=CC[C@@H]4[C@@]5(C)CC[C@H](O)C(C)(C)[C@@H]5CC[C@]43C)[C@H]12	1 ± 0.042
CC(=O)Oc1cccc(O)c1	1.01 ± 0.095
CCN(CC)C(C)CN1c2ccccc2Sc2ccccc21 (centres undefined)	1.07 ± 0.11
CCCCCC1C(=O)CCC1CC(=O)O (centres undefined)	1.02 ± 0.25
OC[C@H]1O[C@@H](Oc2ccc(O)cc2)[C@H](O)[C@@H](O)[C@@H]1O	0.965 ± 0.04
O=C(O)c1nc2cc(Cl)c(Cl)cc2nc1O	0.95 ± 0.16
C[C@@H]1O[C@H]2O[C@@H]3[C@@H](C)OC(c4ccc5c(c4O)C(=O)c4ccc(C[C@@](C)(O)CC(=O)O)c(O)c4C5=O)C[C@H]3O[C@H]2CC1=O (some centres undefined) [Fridamycin D]	1.14 ± 0.099
CN1C(C)(C)CCCC1(C)C	0.993 ± 0.0099
N[C@@H](Cc1cc(I)c(Oc2cc(I)c(O)c(I)c2)c(I)c1)C(=O)O	1.01 ± 0.037
COc1cc2c(cc1OC)-c1cc3ccc(OC)c(OC)c3c[n+]1CC2	0.983 ± 0.067
CN1CCC[C@@H]1Cc1c[nH]c2ccc(CCS(=O)(=O)c3ccccc3)cc12	0.943 ± 0.028
CCC(=O)NCC[C@@H]1CCc2ccc3c(c21)CCO3	1.04 ± 0.021
O=C(Nc1ccc([N+](=O)[O-])cc1Cl)c1cc(Cl)ccc1O	0.764 ± 0.05

SMILES	cell viability
C=CC1=C(C(=O)O)N2C(=O)[C@@H](NC(=O)/C(=N\O)c3csc(N)n3)[C@H]2SC1	0.911 ± 0.11
CC(N)C12CC3CC(CC(C3)C1)C2 (centres undefined)	1.02 ± 0.028
CCCCCC/C=C\CCCCCCCc1cccc(O)c1C(=O)O	1.05 ± 0.14
C[N+](C)(C)CC(=O)O	0.9965 ± 0.005
Cc1nc2ccccc2c(=O)[nH]1 [2-Methyl-3H-quinazoline-4-on]	0.991 ± 0.011
CNC[C@H](O)c1ccc(O)c(O)c1	0.9995 ± 0.00071
CC(C)Oc1ccc2c(=O)c(-c3ccccc3)coc2c1	0.972 ± 0.013
Oc1ccc2c(c1)O[C@H](c1ccc(O)c(O)c1)[C@@H](O)C2	1.07 ± 0.014
Cc1cc2c(s1)Nc1ccccc1N=C2N1CCN(C)CC1	0.979 ± 0.0057
CC1(C)C[C@@H]2/C(CO)=C\C=C/[C@@](C)(O)CC[C@]21O	1.08 ± 0.2
COc1cc(NS(=O)(=O)c2ccc(N)cc2)nc(OC)n1	0.9765 ± 0.0092
C=C1C(=O)[C@]23[C@H](CC[C@@H]1[C@@H]2O)[C@]12CO[C@@]3(O)[C@H](O)[C@H]1C(C)(C)CC[C@@H]2O	0.931 ± 0.058
Oc1ccc2c(c1)OC[C@]1(O)Cc3cc(O)c(O)cc3[C@H]21	1.01 ± 0.044
Cc1cc(O)c(C)c(O)c1C(=O)O	1 ± 0.05
C[C@@H]1CC[C@]2(C(=O)O[C@@H]3O[C@H](CO)[C@@H](O)[C@H](O)[C@H]3O)CC[C@]3(C)C(=CC[C@@H]4[C@@]5(C)C[C@@H](O)[C@H](O)[C@@](C)(CO)[C@@H]5CC[C@]43C)[C@@H]2[C@]1(C)O [Nigaichigoside F1]	1.17 ± 0.11
CC(=O)N1CCN(c2ccc(OCC3COC(Cn4ccnc4)(c4ccc(Cl)cc4Cl)O3)cc2)CC1 (centres undefined)	0.997 ± 0.033
N/C(=N\C(=O)c1nc(Cl)c(N)nc1N)NCc1ccccc1	0.986 ± 0.035
CC(C)(Sc1cc(C(C)(C)C)c(O)c(C(C)(C)C)c1)Sc1cc(C(C)(C)C)c(O)c(C(C)(C)C)c1	0.947 ± 0.034
NC(CO)C(=O)NNCc1ccc(O)c(O)c1O (centres undefined)	1.03 ± 0.028

Reference: the supplement of paper PMC6522484
